What all share (assay): NCI-60 one-dose screen, 48 h (100 = growth as untreated, 0 = no growth, -100 = all killed)
What all share (details): 10 µM unless noted

The subject of assay [1] is SR leukemia.
Assay [2] deals with RPMI-8226 leukemia.
Assay [3] relates to OVCAR-8 ovarian.
The test system of assay [4] is OVCAR-5 ovarian.
Assay [5] deals with OVCAR-4 ovarian.
Assay [6] relates to SK-OV-3 ovarian.
For assay [7], the system named is IGROV1 ovarian.
For assay [8], the system named is OVCAR-3 ovarian.
Assay [9] deals with NCI/ADR-RES ovarian.
Assay [10] deals with T-47D breast.
Assay [11] relates to BT-549 breast.
Assay [12] relates to MCF7 breast.
Assay [13] relates to HCT-116 colon.
Assay [14] concerns HCC-2998 colon.
In assay [15] the test system is KM12 colon.
Assay [16] relates to MDA-MB-468 breast.
Assay [17] deals with SW-620 colon.
The subject of assay [18] is MDA-MB-435 melanoma.
In assay [19] the test system is HS 578T breast.

The panel holds about 83,000 compounds, 20% with a hit somewhere; the sample as a whole holds those more often.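 Plates (96-well) were seeded with cells, treated with compound at one concentration, and incubated for 48 hours before percent growth was determined.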 A number with no mark means an inactive call. Activity calls are given as the source filed them. How the source made its calls: active means growth percent below 10; inactive means the rest.

Consider `N#Cc1ccc(C(=O)Nn2c(N)cc3ccccc3c2=O)cc1`, for which the growth in [1] was 76%; in assay [2], 86.5%; in assay [3], 98.1%; in assay [4] it was 103%; in [5], 97.4%; in assay [6], 85.8%. In addition, the growth was 92.9% in [7]; 105% in [8]; 98.3% in [9]; 54.3% in [10]; 85.4% in assay [11]; 39.3% in assay [12]. Also, the growth was 81.7% in assay [13], 108% in assay [14], 103% in assay [15] and 76.4% in [16].

Turning to `COc1ccc(/C=C/c2nc3ccccc3c(=O)n2CC(=O)Nc2ccc(Cl)cc2)cc1`, the growth in assay [1] is 70.8%; in [2], 84%; in assay [3] it was 27%; in [4], 92.7%; in assay [5], 17.2%; in assay [6], 78.7%. For the same molecule, the growth in assay [7] was 96.5%; in assay [8], 50%; in assay [9], 56.1%; in assay [10] it was 66.5%; in [11] it was 63.6%; in assay [17] it was 73.9%. Besides, the growth was 35.4% in assay [13], 116% in assay [14], 61.3% in [15] and 98% in assay [16].

In the case of `CCCCOc1ccc(NC(=O)c2sc3nc(C)ccc3c2N)cc1`, the growth in assay [1] is 19.1%; in assay [2] it was 32.4%; in assay [3] it was 5.4% (active); in assay [4] it was 20.1%; in [5], 1.32% (active); in assay [6] it was -15.9% (active). The growth in assay [7] was 17.7%; in assay [8], 15.5%; in assay [10], 15%; in [11] it was -11.6% (active); in assay [18] it was 39.7%; in assay [12], 18.1%. Moreover, the growth in assay [13] is -67.4% (active); in assay [14], 21.2%; in assay [15] it was 26.2%; in assay [16], -48.4% (active).

As for `COc1ccc(-c2ccnc(SCc3cc4cc(Cl)ccc4[nH]c3=O)n2)cc1`, the growth is 92.5% in assay [1]; 73.8% in [2]; 135% in [4]; 10.1% in [5]; -2.33% (active) in assay [6]; 95.8% in [7]. Also, the growth in assay [8] is 58.2%; in [19], -5.84% (active); in [9], 44.8%; in assay [10], 62.1%; in [11], -18.5% (active); in assay [18] it was 68.5%. Besides, the growth is 69.1% in [17]; 73% in assay [12]; 26.6% in [13]; 100% in assay [14]; 94.7% in [15]; 54.9% in assay [16].

On to `COc1ccc(-c2ccnc(SCc3cc4ccccc4[nH]c3=O)n2)cc1OC`, for which the growth in assay [1] is 40.3%; in assay [2] it was 45%; in assay [3], 0.24% (active); in assay [4], -41% (active); in [5], -2.39% (active); in [6], -69.7% (active). For the same molecule, the growth in [7] was 10.9%; in assay [19], -23.6% (active); in assay [9] it was -40.7% (active); in assay [10] it was -5.29% (active); in assay [11] it was -58.3% (active); in [18], 14.8%. Also, the growth was 48.8% in [17]; 2.06% (active) in [13]; 5.44% (active) in assay [14]; 33.7% in assay [15]; -8.96% (active) in [16].

In the case of `C#CCOc1cc(N(CC)CC)ccc1C(C(=O)NC(C)(C)C)N(C(=O)C1CCc2cc(F)ccc2O1)c1ccc(F)cc1` (configuration not stated), the growth in assay [1] was 26.7%; in assay [2], 25.4%; in assay [4], 69.7%; in [5] it was 51%; in assay [6], 62.4%; in assay [7] it was 68.2%. Also, the growth in assay [8] is 47.9%; in [19], 64.4%; in [9] it was 56.8%; in assay [10], 40.3%; in assay [11], 50.9%; in [18] it was 54.4%. Also, the growth in assay [17] was 58.6%; in assay [12] it was 20.2%; in assay [13], 27.1%; in [14], 71.9%; in [15] it was 25.7%; in [16] it was 33.2%.

With `N#Cc1c(-c2ccccc2Cl)cc(-c2ccc3ccccc3c2)[nH]c1=O`, the growth in assay [1] is 48.9%; in [2] it was 61.5%; in assay [3] it was 12.2%; in assay [4] it was 44.1%; in [5], -46% (active); in assay [6], 52.1%. The growth in [7] is 48.2%; in assay [9] it was 13.4%; in [10], -21.3% (active); in assay [11], 3.43% (active); in assay [18] it was 61.7%; in assay [12] it was 44.4%. Further, the growth in assay [13] is 17.9%; in assay [14], 49.1%; in [15], 74.4%; in [16], 5.01% (active).

`CCCS(=O)(=O)N1CCCC(C(=O)Nc2nc3ccc(NC(=O)c4ccc(F)c(OC)c4F)cc3s2)C1` (configuration not stated): the growth is 16.2% in [1]; 12.4% in assay [2]; 86% in assay [4]; 32.3% in assay [5]; 61.1% in assay [6]; 63.3% in assay [7]. Moreover, the growth is 48.9% in assay [8]; 29.4% in [19]; 19.9% in [9]; -0.579% (active) in assay [10]; -11.9% (active) in [11]; 81.6% in assay [17]. The growth is 13.1% in [12]; 31.1% in [13]; 72.5% in assay [14]; 41.3% in assay [15]; 18.5% in assay [16].

In the case of `CN1C(=O)/C(=C/c2ccc(C(=O)Nc3ncc(Cc4ccc(Cl)cc4Cl)s3)cc2)SC1=S`, the growth is 28.8% in assay [1]; 36.3% in [2]; 46.3% in assay [4]; 53.6% in [5]; 53.3% in assay [6]; 47.2% in assay [7]. The growth in assay [8] was 12.9%; in assay [19], 44.3%; in assay [9], -11.8% (active); in assay [10] it was 23.9%; in assay [11], 31.6%; in assay [18], -4.21% (active). In addition, the growth in assay [17] was 45.1%; in assay [12] it was 30.6%; in assay [13] it was 29.6%; in assay [14] it was 40.4%; in assay [15], 15.5%; in assay [16] it was -9.37% (active).

The values are drawn from PubChem BioAssay (NCI).
